SMILES strings stand for the structures. This is part of a sample that, as a whole, favours compounds with a hit. Of some 83,000 tested, about 20% had one in any assay.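 Results are percent growth after 48 hours of single-concentration exposure. 100 means growth as in untreated cells, lower positive values show inhibition; negative values down to -100 show cell death.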 Unmarked numbers belong to inactive results. Calls of active or inactive are those of the source. The calls were made as follows: active = growth percent below 10; inactive = the rest.

Holding throughout (experiment): NCI-60 one-dose screen, 48 h (100 = growth as untreated, 0 = no growth, -100 = all killed)
Common to all, as to details: 10 µM unless noted

Experiment [1] deals with NCI-H23 lung.
In experiment [2] the test system is NCI-H226 lung.
The test system of experiment [3] is NCI-H322M lung.
Experiment [4] has as its system HOP-62 NSCLC.
Experiment [5] deals with NCI-H460 lung.
Experiment [6] deals with HOP-92 NSCLC.
Experiment [7] concerns A549/ATCC NSCLC.
The test system of experiment [8] is 786-0 renal.
Experiment [9] concerns COLO 205 colon.

`COc1ccc2nc(NC(=O)CN3CCn4c(nnc4C(F)(F)F)C3)sc2c1`: the growth was 91.6% in experiment [1]; 92.2% in experiment [2]; 98.5% in experiment [3]; 88.1% in [4]; 99.5% in [5]; 101% in [6]. Moreover, the growth was 88.4% in experiment [7], 96.9% in experiment [8] and 109% in [9].

As for `O=C1NC(=S)S/C1=C\c1cc(Br)ccc1O`, the growth was 84.7% in experiment [1]; 91.4% in [2]; 92.3% in experiment [3]; 81.6% in experiment [4]; 102% in experiment [5]; 75.7% in [6]. The growth in [7] was 107%; in experiment [8] it was 109%; in [9] it was 95%.

`CC(C)C[C@H](NC(=O)/C=C/Cn1ccc2ccccc2c1=O)B(O)O`: the growth is 56.3% in [1]; -15.5% (active) in experiment [2]; 85.4% in [3]; 44.8% in [4]; 84.6% in experiment [5]; 99.7% in experiment [6]. Also, the growth is 69% in [7], 55.1% in experiment [8] and 49.7% in experiment [9].

`COc1ccc2c(c1)CC[C@@H]1[C@@H]2CC[C@]2(C)[C@@H](O)C(=O)C[C@@H]12`: the growth in experiment [1] is 102%; in [2], 114%; in experiment [3] it was 91.3%; in [4] it was 103%; in experiment [5], 102%; in experiment [6], 116%. Also, the growth is 99.6% in [7], 106% in [8] and 102% in experiment [9].

As for `Cc1cc2c(cc1C)[n+](Cc1ccc3ccccc3n1)cn2Cc1ccc2ccccc2n1`, the growth in experiment [1] is 1.58% (active); in experiment [2], 9.61% (active); in [3], 36%; in experiment [4] it was 4.38% (active); in experiment [5], 0.342% (active); in experiment [6], -27.3% (active). Moreover, the growth was 30.4% in experiment [7], 11.2% in [8] and -61.5% (active) in experiment [9].

Regarding `c1cc[n+](Cc2ccnc3ccccc23)cc1`, the growth in experiment [1] was 123%; in experiment [2], 93.9%; in [3], 111%; in [4], 94.1%; in [5], 106%; in [6], 47.9%. For the same compound, the growth was 107% in experiment [7], 107% in experiment [8] and 104% in [9].

For `Cc1cc(C)c2c(N)c3cccc(C)c3nc2n1`, the growth in experiment [1] is -28.6% (active); in [2], -10.6% (active); in experiment [3], 0.65% (active); in [4] it was -28.4% (active); in [5], -1.3% (active); in [6], -12.9% (active). The growth in [7] is -40.9% (active); in [8], -3.97% (active); in experiment [9], -18.2% (active).

`CCN(CC)CCOCC[C@H]1CC[C@H]2[C@@H]3[C@H](C)Cc4cc(OS(N)(=O)=O)ccc4[C@H]3CC[C@]12C`: the growth in experiment [1] is -87.4% (active); in experiment [2], -61.9% (active); in experiment [3], -24.9% (active); in experiment [4], -96.7% (active); in experiment [5] it was -85.2% (active); in experiment [6] it was -88.2% (active). Besides, the growth was -90.2% (active) in experiment [7], -99.6% (active) in experiment [8] and -78.5% (active) in experiment [9].

With `ICCC(c1ccccc1)(c1ccccc1)c1ccccc1`, the growth is 65.6% in experiment [1]; 89.8% in [2]; 86.4% in [3]; 55.8% in experiment [4]; 69.5% in experiment [5]; 40.6% in experiment [6]. The growth in experiment [7] was 59.8%; in experiment [8], 43.8%; in experiment [9] it was -61.5% (active).

Take `CCOC(=O)Nc1ccc2c3c(cccc13)-c1ccccc1-2`: the growth in [1] was 42.8%; in experiment [2] it was 63.1%; in experiment [3], 50.6%; in experiment [4], 45.1%; in [5], 19.2%; in experiment [6], 81.6%. The figures for the growth in [7], in experiment [8] and in experiment [9] were 47%, 44.1% and 24.3%, respectively.

Regarding `COc1ccc2c(=O)c(OC)c(-c3cc(OC)c(OC)c(OC)c3)oc2c1`, the growth is 86.4% in [1]; 91.3% in experiment [2]; 89.1% in experiment [3]; 82.8% in [4]; 102% in experiment [5]; 46.5% in experiment [6]. The growth in [7] is 44.1%; in experiment [8], 67.8%; in [9], 129%.

Regarding `C[C@]12CCC(=O)C=C1CC[C@H]1[C@@H]3C[C@@H](O)[C@](O)(C(=O)CO)[C@@]3(C)C[C@H](O)[C@@]12F`, the growth is 110% in experiment [1]; 83.1% in [2]; 128% in experiment [3]; 101% in experiment [4]; 93.4% in experiment [5]; 80.3% in experiment [6]. Also, the growth was 63.1% in experiment [7], 111% in experiment [8] and 103% in experiment [9].

Consider `Cc1cnc2nc(-c3ccc(N(C)C)cc3)cn2c1`, for which the growth in experiment [1] was 93.2%; in experiment [2], 102%; in experiment [3], 110%; in experiment [4], 99.5%; in [5], 114%; in [6] it was 104%. Besides, the growth in experiment [7] is 95.5%; in experiment [8], 91.5%; in experiment [9], 120%.

With `O=C(Nc1ccc2c(c1)C(=O)c1ccccc1-2)c1ccccc1`, the growth in experiment [1] is 95%; in [2], 97.6%; in experiment [3] it was 101%; in experiment [4], 44.3%; in experiment [5], 87.4%; in experiment [6] it was 82.1%. The growth is 100% in [7], 52.1% in experiment [8] and 97.8% in experiment [9].

In the case of `COc1ccc(-c2cnc(SCC(=O)Nc3ccc(-c4nc5ccccc5s4)cc3)n2-c2ccc(OC)cc2)cc1`, the growth is 101% in [1]; 105% in experiment [2]; 102% in experiment [3]; 106% in experiment [4]; 110% in experiment [5]; 93.6% in [6]. Further, the growth in [7] is 101%; in [8], 102%; in experiment [9] it was 112%.

As for `c1ccc(CN=C(NCc2ccccc2)NCc2ccccc2)cc1`, the growth in experiment [1] was 42.4%; in [2], 51.1%; in experiment [3] it was 75.6%; in experiment [4] it was 78.6%; in experiment [5], 73.4%; in experiment [6], 48.5%. Also, the growth is 47.3% in experiment [7], 73.1% in [8] and 41.3% in experiment [9].

For the compound `CCOC(=O)CNC(=O)C1(NC(=O)CNC(=O)OCc2ccccc2)CCCC1`, the growth was 105% in [1]; 115% in [2]; 109% in experiment [3]; 112% in experiment [4]; 112% in experiment [5]; 96.2% in experiment [6]. Moreover, the results for the growth in experiment [7], in experiment [8] and in [9] were 89.8%, 94.9% and 120%, respectively.

For the compound `c1ccc(-c2oc(-c3ccccc3)c3ccccc23)cc1`, the growth in [1] is 99.2%; in [2], 104%; in experiment [3], 118%; in experiment [4], 98.2%; in [5], 102%; in experiment [6] it was 78.7%. Also, the growth in experiment [7] is 99%; in experiment [8] it was 101%; in experiment [9] it was 105%.

As to `O=C1c2cccc(NCCN=Cc3ccccc3O)c2C(=O)c2c(NCCN=Cc3ccccc3O)cccc21`, the growth in experiment [1] was 27.8%; in experiment [2], 73.1%; in experiment [3], -19.2% (active); in experiment [4], 17.6%; in [5], 4.28% (active); in experiment [6], -38.3% (active). In addition, the growth in [7] is 25.7%; in [8], 36.7%; in [9], 8.33% (active).

With `CCCCCCCCCCCCCCCCNC(=O)Nc1ccc2ccccc2c1`, the growth was 103% in experiment [1]; 108% in [2]; 110% in [3]; 105% in [4]; 99.2% in experiment [5]; 74.5% in experiment [6]. The growth is 107% in [7], 104% in experiment [8] and 103% in experiment [9].

Turning to `COCCOCCOCCOCCOc1ccc2c(c1)C(=O)c1nc3ncccc3c(=O)n1-2`, the growth was -40.1% (active) in experiment [1]; -49.3% (active) in [2]; -88% (active) in experiment [3]; -83% (active) in [4]; -61.2% (active) in [5]; -18.7% (active) in experiment [6]. Besides, the growth is -77.4% (active) in experiment [7], -51.5% (active) in experiment [8] and -85.9% (active) in [9].

With `Cc1n(Cc2ccc3ccccc3c2)c2ccccc2[n+]1Cc1ccc2ccccc2c1`, the growth in [1] is -29.5% (active); in experiment [2], -9.12% (active); in experiment [3] it was 9.37% (active); in [4], -62% (active); in [5], -73.9% (active); in experiment [6] it was -68.2% (active). In addition, the figures for the growth in [7], in experiment [8] and in [9] were 8.96% (active), -92.8% (active) and -77.1% (active), respectively.

In the case of `O=C(/C=C/c1c(-c2ccccc2)[nH]c2ccccc12)S(=O)(=O)c1ccccc1`, the growth in experiment [1] was 73%; in [2], 69.1%; in experiment [3], 93%; in experiment [4], 69.3%; in experiment [5], 43.8%; in experiment [6] it was 47.8%. The growth in [7] was 25.7%; in [8], 74.4%; in experiment [9] it was 80.6%.

`COC(=O)CC1=C(c2ccc([N+](=O)[O-])cc2)CCC1=O`: the growth is 100% in experiment [1]; 94% in experiment [2]; 115% in experiment [3]; 102% in experiment [4]; 103% in [5]; 89.5% in experiment [6]. For the same compound, the growth was 94.7% in [7], 104% in experiment [8] and 98.2% in experiment [9].

As to `Cc1ccc(N/N=C(/C(=O)c2ccc(Cl)cc2)c2nc(C)cc(=O)[nH]2)cc1`, the growth in [1] was 111%; in experiment [2], 107%; in experiment [3] it was 106%; in experiment [4], 94.2%; in experiment [5], 105%; in [6] it was 91%. In addition, the growth in experiment [7] was 100%; in [8], 82.9%; in experiment [9], 116%.

For the compound `COc1ccc(-c2c3c(N)nc(-c4ccncc4)nc3nc3c2c(C)nn3-c2ccccc2)cc1`, the growth in experiment [1] is 59.9%; in experiment [2], 74%; in experiment [3] it was 74.3%; in experiment [4], 62.6%; in [5], 23.4%; in experiment [6] it was 51.4%. Besides, the growth in experiment [7] is 30.8%; in experiment [8], 72.6%; in experiment [9] it was 38.6%.

Turning to `NC(=O)c1cc(Cl)ccc1NC(=O)c1ccccc1-c1ccccc1`, the growth is 39.9% in experiment [1]; 57.7% in experiment [2]; 30% in experiment [3]; 39% in [4]; 13.2% in [5]; 67.7% in experiment [6]. Moreover, the results for the growth in [7], in experiment [8] and in experiment [9] were 35.6%, 26.6% and -14.1% (active), respectively.
